Test in all cases: cross-link between two proteins; affinity purification or IP with mass spectrometry; cross-linking mass spectrometry
The target of assay [1] is Ribosomal RNA-processing protein 15 (UniProt Q06511).
The target of assay [2] is Ribosome biogenesis protein BRX1 (UniProt Q08235).
Assay [3] has as its target Ribosome biogenesis protein NSA1 (UniProt P53136).
Assay [4] concerns the target Ribosome biogenesis protein SSF1 (UniProt P38789).
The target in assay [5] is Ribosome production factor 1 (UniProt P38805).

UniProt Q08235, sequence (Q08235 whole entry): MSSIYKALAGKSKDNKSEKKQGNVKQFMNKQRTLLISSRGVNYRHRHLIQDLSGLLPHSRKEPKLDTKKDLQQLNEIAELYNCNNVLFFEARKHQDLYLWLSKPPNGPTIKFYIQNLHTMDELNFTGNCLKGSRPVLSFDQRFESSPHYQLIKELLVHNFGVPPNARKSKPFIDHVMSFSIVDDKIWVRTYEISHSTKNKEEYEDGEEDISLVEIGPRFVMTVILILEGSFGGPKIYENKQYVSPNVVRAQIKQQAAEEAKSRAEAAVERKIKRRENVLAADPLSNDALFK
UniProt P53136, sequence (P53136 whole entry): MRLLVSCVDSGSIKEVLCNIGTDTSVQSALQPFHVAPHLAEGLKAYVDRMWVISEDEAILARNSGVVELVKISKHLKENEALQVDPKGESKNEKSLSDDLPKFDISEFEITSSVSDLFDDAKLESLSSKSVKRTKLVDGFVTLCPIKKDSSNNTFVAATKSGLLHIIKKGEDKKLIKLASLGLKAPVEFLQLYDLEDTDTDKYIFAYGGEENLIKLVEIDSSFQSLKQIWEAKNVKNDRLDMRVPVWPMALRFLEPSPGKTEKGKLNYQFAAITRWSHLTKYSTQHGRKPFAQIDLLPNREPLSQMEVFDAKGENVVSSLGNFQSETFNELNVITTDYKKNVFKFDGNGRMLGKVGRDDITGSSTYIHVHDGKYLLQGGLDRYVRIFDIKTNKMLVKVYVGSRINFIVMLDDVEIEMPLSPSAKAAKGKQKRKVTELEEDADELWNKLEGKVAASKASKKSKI
UniProt Q06511, sequence (Q06511 whole entry): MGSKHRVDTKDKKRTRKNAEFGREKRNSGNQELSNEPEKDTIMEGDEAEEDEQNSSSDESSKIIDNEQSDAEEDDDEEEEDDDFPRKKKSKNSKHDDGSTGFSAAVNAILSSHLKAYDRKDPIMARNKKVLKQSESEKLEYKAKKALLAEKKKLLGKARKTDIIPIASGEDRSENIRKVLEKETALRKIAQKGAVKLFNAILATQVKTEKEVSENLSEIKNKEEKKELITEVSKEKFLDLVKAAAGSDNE
Ribosome biogenesis protein SSF1, P38789, sequence (P38789 whole entry): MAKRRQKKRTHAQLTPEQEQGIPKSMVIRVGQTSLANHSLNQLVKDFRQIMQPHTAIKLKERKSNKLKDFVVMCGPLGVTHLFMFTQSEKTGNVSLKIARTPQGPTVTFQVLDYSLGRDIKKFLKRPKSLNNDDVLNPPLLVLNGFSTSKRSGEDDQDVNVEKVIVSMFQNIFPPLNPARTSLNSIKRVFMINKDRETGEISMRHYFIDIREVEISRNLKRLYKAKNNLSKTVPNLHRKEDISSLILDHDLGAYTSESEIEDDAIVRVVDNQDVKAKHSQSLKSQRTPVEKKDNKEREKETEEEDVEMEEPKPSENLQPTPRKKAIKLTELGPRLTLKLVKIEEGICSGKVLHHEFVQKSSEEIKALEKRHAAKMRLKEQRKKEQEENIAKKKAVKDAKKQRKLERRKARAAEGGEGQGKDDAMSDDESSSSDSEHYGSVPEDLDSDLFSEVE
Ribosome production factor 1, P38805, sequence (P38805 whole entry): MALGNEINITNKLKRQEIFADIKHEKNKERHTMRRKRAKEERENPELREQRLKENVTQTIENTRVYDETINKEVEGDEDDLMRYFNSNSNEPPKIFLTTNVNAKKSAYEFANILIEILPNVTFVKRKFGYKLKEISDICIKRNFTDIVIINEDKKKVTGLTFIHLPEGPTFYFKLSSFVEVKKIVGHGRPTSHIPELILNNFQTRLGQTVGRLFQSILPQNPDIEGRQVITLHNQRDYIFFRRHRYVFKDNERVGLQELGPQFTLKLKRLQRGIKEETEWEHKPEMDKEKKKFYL

Regarding “Ribosome biogenesis protein SSF1, P38789”, the “listed as a hit” value in assay [1] and in assay [2] was “yes” each time.

With Ribosome production factor 1, P38805, the “listed as a hit” value in assay [3] is listed as “yes”.

Take “Large ribosomal subunit protein uL29A, P0CX84”: the “listed as a hit” value in assay [4] is reported as “yes”.

On to “Large ribosomal subunit protein uL22A, P05740”, for which the “listed as a hit” value in assay [5] is “yes”.

Source of the values: publication PMC6340896.
